IDE cell activ = IDE (human) activation, cell-based; HEK cells, FAbeta-B cleavage, fluorescence polarization; 0% vehicle, 100% cell-free pure enzyme wells; activation, % at 5.96 µM; hit rate 0.073% among 340,000; AID 493087;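 active = activation above the mean of all tested compounds plus 3 SD, set per screening campaign, cut at about 17% in these data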
Mot1-301 SUMO = blocks SUMOylation pathway, rescuing yeast Mot1-301 growth | S. cerevisiae Mot1-301 growth rescue, ATP luminescence, 38.5C; percent above DMSO median, 100 means doubled | growth rescue, % at 18.8 µM | hit rate 1% among 320,000 | AID 2716;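 active = every valid replicate shows activation above 250% relative to neutral control wells; inactive = the rest, any valid replicate at or below 250%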;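 note: OY570 slx delta 5 strain wells were the positive control but not used for scaling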
IDE cell inh = inhibits human insulin-degrading enzyme in HEK cells; P14735; FAbetaB cleavage, fluorescence polarization; inhibition, % at 5.59 µM; hit rate 0.41% among 320,000; AID 434962;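 active = percent inhibition above the average of all tested compounds plus 3 SD, set per screening campaign, cut at about 16% in these data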;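 note: IDE supplied by intact live HEK cells; FP after avidin binding of uncleaved biotin substrate so inhibition keeps polarization high; 0% = DMSO wells and 100% = 60 µM reference IDE inhibitor Ii1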
LANA-H2B inh = blocks KSHV LANA binding to histone H2A/H2B; hit rate 0.6% among 320,000; inhibition, % (no concentration beside the values); cell-free LANA-H2A/H2B peptide, fluorescence polarization; AID 2629; in the data active = inhibition mostly above about 10%, no sharp cut-off; inactive = mostly below about 6.7%
HDAC3 inh = blocks human histone deacetylase 3; inhibition, % at 8.3 µM; O15379; recombinant HDAC3, fluorogenic peptide/trypsin coupled, fluorescence; hit rate 0.15% among 320,000; in the data active = inhibition above about 26%, passing the limit was not always enough
Yeast Mot1 SUMO = SUMO pathway inhibitors in yeast Mot1-301 growth; shares compounds with Mot1-301 SUMO; S. cerevisiae Mot1-301 galactose growth, ATP luminescence, 24 h; -100 = growth of slx-deleted rescue strain; growth activity, percent, % at 42 µM; 2,300 tested, under 10 active; AID 493004;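 active = Signal drops as the depositor expects, and the fitted half-maximal dose is no more than ten times the top valid tested dose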;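 note: more negative values mean stronger growth rescue toward the control strain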
* = called active by the depositor; i = inactive; nt = not tested or not shown; + = active, no number. The list is not random: actives were taken first. Their share in the collection is about 2.1%.

SMILES	IDE cell activ	Mot1-301 SUMO	IDE cell inh	LANA-H2B inh	HDAC3 inh	Yeast Mot1 SUMO
C/C(=N/NC(=O)CNS(=O)(=O)c1ccccc1)c1ccc(Br)cc1	4.4	4.1	5.1	-2.4	-0.5	nt
CCN1CCCC1CN(Cc1cc2ccc(C)cc2[nH]c1=O)C(=S)Nc1ccccc1C(=O)OC (stereo not given)	4.4	+	0.9	-1.9	-2.3	-0.4
Cc1nc(-c2ccccc2)sc1C1(C)CC(c2c(Cl)cccc2Cl)=NO1 (stereo not given)	1.7	-7.6	-2.9	2.5	0.4	nt
COC(=O)CN1C(=O)S/C(=C/c2ccc(N3CCCCC3)o2)C1=O	-141.8	306.6	3.2	-58.9	8.9	nt
O=C(COc1ccc(F)cc1Cl)N(Cc1nnc(-c2ccccc2Cl)o1)C1CC1	10.6	509.6*	-1.1	-1.2	-3.2	0.1
COc1ccccc1NC(=O)CS(=O)(=O)c1cn(CC(=O)N(C(C)C)C(C)C)c2ccccc12	-1.0	80.0	4.9	1.7	-2.2	nt
CCOC(=O)c1c(CSc2ccccc2)n(C)c2cc(Br)c(O)c(CN(C)C)c12	11.7	-13.5	1.6	-4.4	-1.3	nt
COc1ccc2c(c1)[C@H]1[C@H](CO2)[C@H](c2ccccc2)[C@]2(C)C(=O)Nc3cc(C)ccc3C(=O)N12	4.9	462.6*	0.3	2.3	7.5	-0.6
CCc1cccc(NC(=O)C2CCCN(S(=O)(=O)c3cccs3)C2)c1 (stereo not given)	-0.4	-19.8	1.5	-0.7	4.5	nt
O=C(O)c1cn(Cc2cccnc2)c(=O)c2ccccc12	nt	-15.6	5.8	1.5	-5.0	nt
CN(C)S(=O)(=O)c1cccc(C(=O)Nc2ccccc2)c1	7.4	-26.5	-1.6	0.6	0.1	nt
C[C@@H]1CN[C@H](CCO)/C1=C\c1ccccc1	5.0	nt	nt	nt	nt	nt
CCOC(=O)C1CCN(CCC(=O)Nc2ccc(Br)c(C)c2)CC1	2.5	104.8	nt	-7.9	-6.5	nt
O=C(CCNC(=O)N1CCn2c1nc1ccccc12)NCc1ccc(F)cc1	4.1	15.5	3.0	5.7	-4.4	nt
Nc1ccc(Oc2ccccc2-c2ccccc2)cc1	6.3	445.7*	-3.7	2.3	-0.8	1.4
Fc1ccc(-c2cc(C(F)(F)F)nc(NCc3cccs3)n2)cc1	5.6	457.7*	-5.8	-6.1	8.3	0.6
Cc1cc(N2CCOCC2)n2ncc(-c3ccccc3Cl)c2n1	-0.5	42.4	nt	-0.8	3.4	nt
O=C(NCc1ccc(Cl)s1)C1CCC(=O)N(CCc2cccc(F)c2)C1 (stereo not given)	1.8	-32.3	-2.2	0.7	-1.5	nt
O=C(NNc1ccccc1)C(CCO)C(=O)NNc1ccccc1	1.4	403.6*	-3.2	-0.5	-5.6	0.4
CCc1nccn1S(=O)(=O)c1cc(OC)ccc1OC	3.1	499.2*	-0.3	-0.7	-0.3	0.5
COc1nc(OC)nc(N2CCC(C(=O)NC3CCCCCC3)CC2)n1	5.8	382.1*	1.1	-3.2	-6.7	0.6
CC1(C(=O)N2CCN(Cc3ccccc3Cl)CC2)CC1(Cl)Cl (stereo not given)	-4.9	i	0.8	-5.5	0.4	nt
O=C(N/N=C/C(Br)=C/c1ccccc1)c1ccncc1	0.7	99.8	-5.7	-2.9	8.0	nt
COc1ccc2nc(NN=C(C)c3ccccn3)cc(C)c2c1	7.4	nt	nt	nt	nt	nt
C/C(=N/Nc1ccc(F)cc1)c1ccc(Cl)s1	-1.5	384.4*	-4.8	nt	nt	0.0
Cn1c(=O)[nH]c(=O)c2c1nc(Sc1ccccc1)n2CCc1ccccc1	2.8	614.4*	-2.6	-1.9	-0.8	0.3
COCCN(C(=O)c1c(C)noc1C)c1c(N)n(CC(C)C)c(=O)[nH]c1=O	6.5	-8.6	0.4	1.1	3.4	nt
O=[N+]([O-])c1cncc([N+](=O)[O-])c1Nc1ccccc1Cl	-0.1	813.4*	3.5	3.3	-5.2	-0.2
CCOC(=O)C1=C(c2ccccc2)NC(=O)NC1c1cc(Cl)c(O)c(OC)c1 (stereo not given)	-5.2	-14.6	-1.6	-1.7	3.9	nt
CC1CCCC(C)N1/N=C/c1cc(Br)cc(Br)c1O (stereo not given)	2.9	475.6*	-0.8	3.7	-7.1	-1.1
